Assay outcomes deposited in PubChem by several laboratories.
Shown are actives, neighbours in structure and some others; about 4.6% of the full set was active somewhere.
tim23-1 inh = inhibits growth of tim23-1 mutant yeast; S. cerevisiae tim23-1 growth, BacTiter-Glo luminescence, 24 h; inhibition, % at 20 µM; 330,000 compounds, 1.3% hits;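 active means growth inhibition of the mutant yeast at or above 50%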;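 further: temperature-sensitive mutant grown at 25 °C; plate controls were DMSO-treated mutant yeast for no effect and medium wells lacking yeast for full effect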
PfHsp90 set2 = growth inhibition of yeast expressing Plasmodium Hsp90 | S. cerevisiae expressing PfHsp90, BacTiter-Glo ATP, 48 h; yeast lacking PDR1 and PDR3 efflux regulators | inhibition, % at 9.4 µM | 310,000 compounds, 0.32% hits;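 active means every replicate shows inhibition above about 80%, whatever the replicate mean, limit read from the data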;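 further: 0% = DMSO neutral controls and 100% = 20 µM radicicol positive controls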
TIM10 inh = inhibits growth of TIM10 yeast strain | inhibition, % at 10 µM | AID 463195 | S. cerevisiae TIM10 strain growth, BacTiter-Glo luminescence, 24 h | 330,000 compounds, 1.4% hits;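 active means inhibition of 40% or more at the single tested concentration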;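 further: wild-type TIM10 isogenic control strain grown at permissive 25 °C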
V-ATPase pH = yeast V-ATPase proton transport regulation by pHLuorin. 350,000 compounds, 0.37% hits. S. cerevisiae, pHLuorin cytosolic pH fluorescence. response, % at 10 µM; in the data active means response mostly above about 7.3%, no sharp cut-off; inactive means mostly below about 5.4%; further: actives read high
SKKanGAS inh = blocks kanamycin growth of S. pyogenes SKKanGAS strain | inhibition, % at 7.5 µM | 300,000 compounds, 1.3% hits | BacTiter-Glo, 6 h;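 active means mean replicate score, as percent of positive control median, at least 50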;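 further: strain carries kanamycin resistance gene driven by streptokinase promoter and grows in 40 µg/ml kanamycin; loss of luminescence reflects streptokinase promoter inhibition or plain growth inhibition; 0% = median of DMSO wells and 100% = positive control at its reference dose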
tim10-1 inh = tim10-1 yeast growth inhibition | inhibition, % at 20 µM | S. cerevisiae tim10-1 ts strain growth, BacTiter-Glo, 24 h | 330,000 compounds, 2.2% hits;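 active means inhibition of at least 40%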;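 further: mutant grown at 25 °C; 0% = DMSO wells with yeast and 100% = wells holding no yeast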
tim10-1 conf = confirmation of tim10-1 mutant yeast growth inhibitors. shares compounds with tim10-1 inh. S. cerevisiae tim10-1 ts strain growth, BacTiter-Glo, 24 h. inhibition, % at 20 µM. 7,400 compounds, 56% hits. AID 463213;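 active means inhibition of yeast growth at or above a set limit in either of two repeat tests at 20 µM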;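 further: tim10-1 mutant grown at permissive 25 °C to find synthetic lethal compounds; 0% = DMSO yeast wells and 100% = medium wells without yeast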
Starred values were filed as active, the others as inactive; ? = inconclusive; . = not tested or not shown.

SMILES | tim23-1 inh | PfHsp90 set2 | TIM10 inh | V-ATPase pH | SKKanGAS inh | tim10-1 inh | tim10-1 conf
O=S1(=O)N=C(c2ccccc2)C=C(c2ccccc2)N1 | 16.0 | 4.1 | -9.3 | 1.3 | . | -4.4 | .
CN(NS(=O)(=O)c1ccc(Cl)cc1)c1ncc(C(F)(F)F)cc1Cl | 27.1 | -9.4 | 13.9 | 4.1 | -1.5 | 42.5* | 26.2
COc1ccc2nc(NC(=O)C3CCN(S(=O)(=O)c4cccs4)CC3)sc2c1 | 25.2 | -1.4 | 18.7 | -0.4 | 19.8 | 29.5 | .
Cc1ccc2c(c1)C(O)(CC(=O)/C=C/C=C/c1ccccc1)C(=O)N2 (stereo not drawn) | 29.6 | -5.1 | -4.0 | 1.4 | -8.8 | 40.4* | 28.4*
Cc1cccc(Nc2nc(N)nc(-c3oc4ccccc4c3C)n2)c1 | 40.6 | 23.5 | 15.4 | -2.8 | 35.4 | 41.5* | 10.1
COc1ccc(C2(C(=O)N3CCC(n4nc(-c5ccccc5)oc4=O)CC3)CC2)cc1 | 38.3 | 36.3 | 14.3 | 2.8 | 2.2 | 41.3* | 14.8
CCOC(=O)Cn1cc(-c2ccccc2)nn1 | 3.3 | 5.0 | -0.7 | -1.6 | 0.5 | -7.5 | .
COc1ccc(CNC(=O)CNS(=O)(=O)c2ccc(Cl)cc2)cc1 | 8.6 | -21.9 | 14.2 | -1.4 | -3.8 | 15.5 | .
O=C(c1cc2c(=O)n3ccccc3nc2s1)N1CCN(Cc2ccc3c(c2)OCO3)CC1 | 42.1 | . | 39.8 | -0.1 | 2.1 | 43.1* | 29.6
CCCCCCCC(=O)N/N=C/c1ccc(Br)cc1 | 22.1 | -18.9 | 32.3 | 3.2 | . | 54.2* | 6.1
CCN(C(=O)CSc1nnc2c3ccccc3n(CC)c2n1)C1CCS(=O)(=O)C1 (stereo not drawn) | 10.9 | 6.8 | 7.5 | -3.4 | -2.6 | 3.4 | .
CCNC(=S)Nc1scc(-c2ccccc2)c1C(=O)OCC | 32.9 | -11.1 | 39.0 | -2.1 | 34.2 | 41.1* | 30.6
Clc1cccc2c1Sc1ccccc1CC2N1CCNCC1 (stereo not drawn) | -44.7 | 35.8 | 32.9 | -0.2 | -3.2 | 32.3 | .
COc1ccc(CN2C(=O)C(C)=C(C)C2OC)cc1 (stereo not drawn) | 17.4 | 0.1 | 8.4 | -3.5 | -3.2 | 8.2 | .
Cc1ccc(-c2cc(C(=O)Nc3ccccc3C)c3ccccc3n2)o1 | 14.2 | . | 9.0 | -2.7 | 5.1 | 48.7* | 25.9
CCn1cc(CNC(=O)c2cccc([N+](=O)[O-])c2)c(C)n1 | 5.7 | -1.3 | -18.6 | 0.2 | -6.7 | 14.8 | .
COC(=O)c1ccc(N2CCN(S(=O)(=O)c3ccccc3)CC2)c([N+](=O)[O-])c1 | 30.5 | -14.1 | 3.2 | -0.5 | -0.2 | 42.4* | 14.9
c1csc(-c2nnc(Cc3cccc4ccccc34)o2)c1 | 25.7 | . | 5.5 | -2.3 | 8.8 | 45.2* | 22.5
Cc1ccc(S(=O)(=O)N(C)C[C@@H]2OCc3cnnn3CCCC(=O)N([C@@H](C)CO)C[C@H]2C)cc1 | . | . | . | 2.6 | . | . | .
COc1ccc(C(=O)/C=C/c2ccccc2)c(OC)c1 | 26.1 | 0.7 | 14.4 | -1.3 | -1.4 | 40.2* | 21.1
COc1ccc(S(=O)(=O)N2CCN=C2SCc2cccc(C)c2)cc1 | 8.5 | -0.5 | -8.2 | 4.8 | ? | 18.3 | .
CCN1CCN(C(=O)/C(C#N)=C/c2ccc(OC(F)F)cc2)CC1 | -11.6 | 3.6 | 1.3 | 3.4 | -6.4 | 8.7 | .
COC(=O)c1cc(S(=O)(=O)Nc2ccc(C)cn2)c[nH]1 | 2.9 | 12.2 | 10.8 | -0.1 | 0.6 | 9.1 | .
COc1ccc(NCc2nn(CC(=O)c3ccc(Br)cc3)c3[n+]2CCCCC3)cc1 | 5.7 | -8.7 | 10.9 | -2.0 | -2.8 | 11.0 | .
C[C@H](NS(=O)(=O)c1ccc2c(c1)OCCCO2)C(=O)N1CCN(Cc2ccc(C#N)cc2)CC1 | 4.8 | . | 5.8 | -7.2 | . | 5.3 | .
SMILES | tim23-1 inh | PfHsp90 set2 | TIM10 inh | V-ATPase pH | SKKanGAS inh | tim10-1 inh | tim10-1 conf
N#CC(C(=O)Nc1ccc(Cl)c(Cl)c1)=C1Nc2ccccc2N1 | -10.5 | -10.1 | 7.2 | -4.1 | 2.0 | 44.9* | 19.5
CC(/C=N/Nc1nc(C)cc(C)n1)=C\c1ccc(C(C)C)cc1 | 38.6 | 7.5 | 19.7 | -2.2 | -4.8 | 46.5* | 35.1*
Cc1nn(-c2ccccc2)c2c1c(C)c(CCC(=O)N1CCOCC1)c(=O)n2C | 31.1 | -22.1 | 12.0 | -1.3 | 6.9 | 40.7* | 13.9
COc1cc2c(cc1OC)C(C)N(C(=O)c1cc3c(C)cc(C)cc3[nH]1)CC2 (stereo not drawn) | 39.4 | -13.5 | 20.8 | 1.9 | 4.5 | 41.0* | 10.5
CCc1nnc(SCC(=O)Nc2ccc(F)cc2)o1 | 12.7 | -12.5 | 0.9 | -3.9 | -3.0 | 10.0 | .
CN(C)c1ccc(/C=C/c2ccc3c4ccccc4ccc3[n+]2-c2ccccc2)cc1 | . | . | . | -1.6 | . | . | .
Cc1c(C(=O)N(Cc2ccccc2)C(C)C)cnn1-c1ccccc1 | 22.6 | 3.3 | 9.2 | -0.1 | -0.7 | -3.8 | .
O=C(NC(=S)NCc1ccccc1)c1ccccc1 | 29.9 | -3.9 | 37.0 | . | -0.9 | 32.5 | .
COc1ccc(N2CC(C(=O)Nc3ccccc3N3CCCC3)CC2=O)c(OC)c1 (stereo not drawn) | 3.2 | -0.1 | -10.3 | 2.6 | -11.4 | -6.1 | .
O=C(Nc1ccc(Cl)cc1)NC1CCCCC1Cc1ccco1 (stereo not drawn) | 7.4 | -9.8 | 38.2 | 0.6 | 37.3 | 47.2* | 41.0*
Cc1c(C(=O)N2CCN(Cc3ccc4c(c3)OCO4)CC2)sc2ncnc(N3CCN(c4ccccc4F)CC3)c12 | 19.6 | -22.0 | 23.7 | -2.0 | 40.2 | 41.4* | 0.4
Cc1nn2c3ccccc3nc2c2ccccc12 | 31.3 | -65.9 | 18.1 | -2.1 | 4.5 | 50.9* | 42.5*
Cc1cccc(/N=C/c2sc3ccccc3c2O)n1 | -6.7 | 4.5 | 2.9 | 4.2 | 17.8 | 6.6 | .
COc1ccc(CN2C(=O)C(CC(C)C)Nc3ncnc(N4CCN(c5ccccc5)CC4)c32)cc1 (stereo not drawn) | 35.2 | -7.9 | 26.4 | -3.3 | 11.0 | 42.7* | 22.9
Cc1ccc(NC(=O)C2=C(O)CCn3c2nc2ccccc23)cc1 | 27.4 | -26.3 | 19.7 | -0.5 | -6.3 | 43.4* | 0.3
COc1ccccc1/C=C/C(=O)OCC(=O)Nc1c(C)nn(-c2ccccc2)c1C | 31.4 | . | 14.3 | 2.5 | . | 44.8* | 28.7
CCOC(=O)c1c(C)[nH]c(C)c1C(=O)COC(=O)c1cc2ccccc2cc1O | 20.9 | -7.7 | 18.0 | 2.9 | 14.5 | 47.3* | 17.8
CCC1=NN2C(=N)/C(=C\c3cccn3-c3ccc(Br)cc3)C(=O)N=C2S1 | . | -5.2 | . | 1.1 | 37.5 | . | .
